Read-out in assay [1]: TIMP metallopeptidase inhibitor 2 (TIMP2), TIMP2 (gene 7077)
In words: BSK_KF3CT_TIMP2: BioMAP Diversity Plus: KF3CT Assay for TIMP metallopeptidase inhibitor 2 (TIMP2) Biomarker Activity (AID 2283071). The following applies: primary human keratinocytes with fibroblasts; actives raise or lower the signal. The essentials: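 Human primary keratinocyte/foreskin fibroblast co-culture dosed with chemical and sampled at 24 h. TIMP-2 levels quantified by ELISA; bidirectional fitting against DMSO negative control as baseline.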

Read-out in assay [2]: C-C motif chemokine 2 (Homo sapiens) (UniProt P13500)
In words: BSK_KF3CT_MCP1: BioMAP Diversity Plus: KF3CT Assay for Monocyte Chemoattractant Protein 1 (MCP1/CCL2) Biomarker Activity (AID 2283073). The following applies: primary human keratinocytes with fibroblasts; actives raise or lower the signal. The gist of the method:
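Keratinocytes and foreskin fibroblasts were co-cultured, dosed with chemical, and sampled 24 h later. MCP-1 was quantified by ELISA, and the endpoint was analyzed with bidirectional fitting using DMSO as negative control.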

Read-out in assay [3]: Matrix Metallopeptidase 9 (MMP9), MMP9 (gene 4318)
In words: BSK_KF3CT_MMP9: BioMAP Diversity Plus: KF3CT Assay for Matrix Metallopeptidase 9 (MMP9) Biomarker Activity (AID 2283074). The conditions noted are these: primary human keratinocytes with fibroblasts; actives raise or lower the signal. The essentials:
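Human keratinocyte/foreskin fibroblast co-culture; compound added; 24 h; MMP-9 by ELISA; bidirectional fit vs DMSO baseline.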

Read-out in assay [4]: urokinase plasminogen activator (uPA), PLAU (gene 5328)
In words: BSK_KF3CT_uPA: BioMAP Diversity Plus: KF3CT Assay for urokinase plasminogen activator (uPA) Biomarker Activity (AID 2283075). The conditions noted are these: primary human keratinocytes with fibroblasts; actives raise or lower the signal. The gist of the method:
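ELISA readout of uPA, analyzed for signal gain or loss relative to DMSO, from a human primary keratinocyte–foreskin fibroblast co-culture measured 24 h after chemical treatment.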

Read-out in assay [5]: E-selectin (Homo sapiens) (UniProt P16581)
In words: BSK_LPS_Eselectin: BioMAP Diversity Plus: LPS Assay for Eselectin Biomarker Activity (AID 2283077). The following applies: primary human HUVEC with PBMC; actives raise or lower the signal. The gist of the method:
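Signal of E-selectin, detected by ELISA, served as the endpoint; cells were umbilical vein endothelium with PBMC, read 24 h after treatment. DMSO defined baseline, and both increases and decreases were fitted.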

Read-out in assay [6]: Interleukin-8 (IL8), CXCL8 (gene 3576)
In words: BSK_LPS_IL8: BioMAP Diversity Plus: LPS Assay for Interleukin-8 (IL8) Biomarker Activity (AID 2283078). The following applies: primary human HUVEC with PBMC; actives raise or lower the signal. The gist of the method:
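Endothelial cells and PBMC from human donors are co-cultured, treated with chemicals and LPS, then assayed for IL-8 by ELISA after 24 h. Parallel SRB staining (0.1% SRB after 10% TCA fixation, 560 nm) flags cytotoxicity.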

Assay [7] in a line: BSK_LPS_SRB: Viability Assessment in the BioMAP Diversity Plus: LPS Assay (AID 2283079).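 Also: total protein by sulforhodamine B absorbance as a cytotoxicity measure; measured one day after compound addition; fitted in both directions against DMSO so loss or gain of signal counts.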 The following applies: primary human HUVEC with PBMC. The gist of the method: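 Overt cytotoxicity was gauged by sulforhodamine B total-protein staining in a primary human vascular endothelial and mononuclear cell co-culture 24 h post-dosing. Activity was fitted in both directions relative to DMSO.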

Read-out in assay [8]: Monocyte Chemoattractant Protein-1 (MCP1), CCL2 (gene 6347)
In words: BSK_LPS_MCP1: BioMAP Diversity Plus: LPS Assay for Monocyte Chemoattractant Protein-1 (MCP1) Biomarker Activity (AID 2283081). The conditions noted are these: primary human HUVEC with PBMC; actives raise or lower the signal. The essentials: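 LPS-stimulated HUVEC/PBMC co-culture; chemical, 24 h; MCP-1 by ELISA; bidirectional fit vs DMSO; cytotoxicity via SRB (0.1% stain, 10% TCA fix, 560 nm) in parallel wells.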

Assay [9] is described as follows: BSK_LPS_PGE2: BioMAP Diversity Plus: LPS Assay for Prostaglandin E2 (PGE2) Biomarker Activity (AID 2283082).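 As to AC50: secreted prostaglandin E2 measured by ELISA in LPS-stimulated co-culture.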 The conditions noted are these: primary human HUVEC with PBMC; actives raise or lower the signal. The gist of the method:
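HUVEC plus PBMC co-culture stimulated with LPS; secreted PGE2 quantified by ELISA 24 h after chemical dosing. Activity fitted bidirectionally against DMSO as negative control and baseline; parallel SRB total-protein staining served as cytotoxicity check.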

Read-out in assay [10]: Macrophage colony-stimulating factor (MCSF), CSF1 (gene 1435)
In words: BSK_LPS_MCSF: BioMAP Diversity Plus: LPS Assay for Macrophage colony-stimulating factor (MCSF) Biomarker Activity (AID 2283083). The conditions noted are these: primary human HUVEC with PBMC; actives raise or lower the signal. The gist of the method: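 Compound is added to a human vascular primary co-culture of umbilical vein endothelium and blood mononuclear cells. After 24 h, M-CSF is quantified by ELISA. Signal changes are fitted in both directions against DMSO.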

Read-out in assay [11]: Tissue Factor, F3 (gene 2152)
In words: BSK_LPS_TissueFactor: BioMAP Diversity Plus: LPS Assay for Tissue Factor Biomarker Activity (AID 2283084). The conditions noted are these: primary human HUVEC with PBMC; actives raise or lower the signal. The essentials: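 In this co-culture system of umbilical vein endothelium with PBMC, stimulated with LPS, cell-surface CD142 is detected by ELISA at 24 h. Endpoint values derive from bidirectional fitting, DMSO serving as baseline.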

Read-out in assay [12]: Tumor necrosis factor (Homo sapiens) (UniProt P01375)
In words: BSK_LPS_TNFa: BioMAP Diversity Plus: LPS Assay for Tumour Necrosis Factor alpha (TNFa) Biomarker Activity (AID 2283085). The following applies: primary human HUVEC with PBMC; actives raise or lower the signal. The essentials: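 Human umbilical vein endothelial cells co-cultured with PBMC were exposed to test chemical and TNFa measured by ELISA 24 h after dosing. Bidirectional curve fitting was done relative to DMSO as negative control and baseline.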

Read-out in assay [13]: Vascular cell adhesion molecule 1 (VCAM1), VCAM1 (gene 7412)
In words: BSK_LPS_VCAM1: BioMAP Diversity Plus: LPS Assay for Vascular cell adhesion molecule 1 (VCAM1) Biomarker Activity (AID 2283086). The following applies: primary human HUVEC with PBMC; actives raise or lower the signal. The essentials: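 Human umbilical vein endothelial cells co-cultured with peripheral blood mononuclear cells under LPS stimulation were exposed to test chemical for 24 h. VCAM-1 levels were then measured by ELISA, with bidirectional curve fitting relative to DMSO as negative control and baseline.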

Read-out in assay [14]: CD38, CD38 (gene 952)
In words: BSK_SAg_CD38: BioMAP Diversity Plus: SAg Assay for CD38 Biomarker Activity (AID 2283087). The conditions noted are these: primary human HUVEC with PBMC; actives raise or lower the signal. The essentials:
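Fluorescence ELISA of cell-surface CD38 served as the read-out, with either increase or decrease fitted against DMSO controls. Cells were a human umbilical vein endothelium plus PBMC co-culture under SEB/TSST-1 stimulation, measured 24 h after dosing.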

Read-out in assay [15]: CD40, CD40 (gene 958)
In words: BSK_SAg_CD40: BioMAP Diversity Plus: SAg Assay for CD40 Biomarker Activity (AID 2283088). The following applies: primary human HUVEC with PBMC; actives raise or lower the signal. The essentials:
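Fluorescence ELISA read-out of CD40 from umbilical vein endothelium plus peripheral blood mononuclear cells, sampled 24 h after dosing. Values come from bidirectional curve fitting with DMSO as baseline.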

Read-out in assay [16]: CD69, CD69 (gene 969)
In words: BSK_SAg_CD69: BioMAP Diversity Plus: SAg Assay for CD69 Biomarker Activity (AID 2283089).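 As to AC50: cell surface CD69 protein quantified by ELISA with fluorescence detection.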 The following applies: primary human HUVEC with PBMC; actives raise or lower the signal. The gist of the method:
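Endothelial/PBMC co-culture; chemical added; 24 h incubation; CD69 ELISA with fluorescence detection; bidirectional fit vs DMSO.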

Read-out in assay [17]: Monocyte Chemoattractant Protein-1 (MCP1), CCL2 (gene 6347)
In words: BSK_SAg_MCP1: BioMAP Diversity Plus: SAg Assay for Monocyte Chemoattractant Protein-1 (MCP1) Biomarker Activity (AID 2283090). The following applies: primary human HUVEC with PBMC; actives raise or lower the signal. The essentials:
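MCP-1 levels in the endothelial–PBMC SAg co-culture were quantified by ELISA at 24 h post-dosing; both increases and decreases versus DMSO scored. Cytotoxicity monitored by SRB total protein in parallel cultures.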

Read-out in assay [18]: Transforming growth factor beta 1 (TGFb1), TGFB1 (gene 7040)
In words: BSK_KF3CT_TGFb1: BioMAP Diversity Plus: KF3CT Assay for Transforming growth factor beta 1 (TGFb1) Biomarker Activity (AID 2283072). The following applies: primary human keratinocytes with fibroblasts; actives raise or lower the signal. The gist of the method:
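Human keratinocyte plus foreskin fibroblast primary co-culture, dosed with chemical for 24 h. TGF-b1 quantified by ELISA. Activity fitted bidirectionally against DMSO negative control as baseline.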

In PubChem BioAssay (EPA / NIEHS) one finds outcome and AC50 data, which are given here for 6 compounds.

“And” between values parts separate entries of the source, which are not always exact repeats. Equal entries are not always repeated. Some compounds were tested as several samples or in several runs, with calls that do not always agree. The source made the active and inactive calls. The calls were made as follows: active = hit-call score of the fitted dose curve at least 0.9, where 1 is the maximum; inactive = score below 0.9.

Sequence of Tumor necrosis factor (Homo sapiens) (P01375 whole entry, looked up): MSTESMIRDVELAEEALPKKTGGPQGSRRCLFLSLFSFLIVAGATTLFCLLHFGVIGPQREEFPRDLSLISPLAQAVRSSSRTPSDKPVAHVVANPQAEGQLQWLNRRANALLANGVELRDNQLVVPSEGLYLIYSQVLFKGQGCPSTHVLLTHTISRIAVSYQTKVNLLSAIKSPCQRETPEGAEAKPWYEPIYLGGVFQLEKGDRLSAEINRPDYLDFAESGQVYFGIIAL
Sequence of E-selectin (Homo sapiens) (P16581 whole entry, looked up): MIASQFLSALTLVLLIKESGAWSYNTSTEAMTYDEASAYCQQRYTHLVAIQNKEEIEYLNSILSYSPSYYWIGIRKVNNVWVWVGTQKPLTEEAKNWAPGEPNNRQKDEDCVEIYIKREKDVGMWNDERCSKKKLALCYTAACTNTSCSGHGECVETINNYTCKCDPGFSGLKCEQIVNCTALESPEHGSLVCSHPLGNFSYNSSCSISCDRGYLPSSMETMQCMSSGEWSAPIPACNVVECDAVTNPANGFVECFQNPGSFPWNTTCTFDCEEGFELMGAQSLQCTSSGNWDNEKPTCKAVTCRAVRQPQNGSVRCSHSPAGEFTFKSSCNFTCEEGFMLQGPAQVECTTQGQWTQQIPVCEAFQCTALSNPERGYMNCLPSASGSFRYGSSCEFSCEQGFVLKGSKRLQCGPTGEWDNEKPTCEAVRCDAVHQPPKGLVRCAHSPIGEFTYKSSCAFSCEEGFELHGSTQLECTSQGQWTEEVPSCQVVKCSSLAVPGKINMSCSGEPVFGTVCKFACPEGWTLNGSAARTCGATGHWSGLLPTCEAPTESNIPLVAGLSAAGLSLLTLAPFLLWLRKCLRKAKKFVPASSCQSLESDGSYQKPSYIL

Consider `CCCCN(CCO)CCO`, for which the result in assay [1], in assay [2], in [3], in assay [4], in assay [5] and in assay [6] was inactive. Besides, the result in assay [7], in [8], in [9], in assay [10], in assay [11] and in [12] was inactive. For the same compound, the outcome in assay [13], in assay [14], in assay [15], in [16] and in assay [17] was inactive. Besides, the AC50 in assay [4] is 14.9 µM (active).

As for `CC(=O)c1ccc(C)cc1`, the result in [1], in [2], in assay [3], in [4], in assay [5] and in assay [6] was inactive. The outcome in assay [7], in [8], in assay [9], in assay [10], in [11] and in assay [12] was inactive. The outcome in assay [13], in [14], in assay [15], in [16] and in assay [17] was inactive.

Turning to `C=C(F)C(=O)OC(C(F)(F)F)C(F)(F)F`, the outcome in [1], in [2], in [3], in assay [4], in assay [5] and in [6] was inactive. For the same compound, the outcome in assay [7], in assay [8], in assay [9], in assay [10], in [11] and in assay [12] was inactive. For the same compound, the result in assay [13], in [14], in [15], in assay [16] and in [17] was inactive.

For `CCOC(=O)CCCCCCCCC(=O)OCC`, the result in assay [1], in assay [18], in [2], in assay [3], in [4] and in [5] was inactive. In addition, the result in [6], in [7], in assay [8], in [9], in [10] and in [11] was inactive. Besides, the outcome in [12], in assay [13], in assay [14], in assay [15], in assay [16] and in assay [17] was inactive.

In the case of `CC(=O)CCC=C(C)CCC=C(C)C`, the outcome in assay [1], in assay [18], in [2], in [3], in assay [4] and in [5] was inactive. The result in assay [6], in [7], in assay [8], in assay [9], in assay [10] and in assay [11] was inactive. The outcome in [12], in assay [13], in assay [14], in [15], in assay [16] and in [17] was inactive.

On to `O=C(O)C(F)(F)OC(F)(F)C(F)(F)OC(F)(F)C(F)(F)C(F)(F)C(F)(F)F`, for which the result in [1], in [2], in assay [3], in assay [4], in assay [5] and in [6] was inactive. In addition, the result in [7], in [8], in assay [10], in [11], in [12] and in [13] was inactive. Besides, the result in assay [14], in assay [15], in assay [16] and in assay [17] was inactive. For the same compound, the AC50 is 51 µM (active) in [7]; 15 µM (active) and 11.1 µM (active) in assay [9]; 24.4 µM (active) in assay [13]; 41.9 µM (active) in assay [14]; 44 µM (active) in assay [15]; 34.2 µM (active) in assay [16].
